Test results taken from PubChem BioAssay AID1347074 (Center for Chemical Genomics, University of Michigan, 2019).
Among all 47,000 compounds or so, about 2,800 (6%) were called active. The sample as a whole holds a higher share of actives than the screen did. Values without a mark were called inactive. Rule as the data show it: active = z-score above about 3 (passing the limit was not always enough); inactive = the rest.

Molecular target: Endoribonuclease Dicer (Homo sapiens) (UniProt Q9UPY3)
Test: inhibitors of Dicer pre-microRNA processing, primary screen, biochemical, cat-ELCCA, chemiluminescence (AID 1347074);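 also: plate controls were vehicle for no effect and no enzyme for full effect; higher signal means more uncleaved substrate so more Dicer inhibition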
Settings: cat-ELCCA pre-miR-21 Dicer processing, at 25 µM, active compounds read high

Sequence of Endoribonuclease Dicer (Homo sapiens) (Q9UPY3 whole entry, looked up): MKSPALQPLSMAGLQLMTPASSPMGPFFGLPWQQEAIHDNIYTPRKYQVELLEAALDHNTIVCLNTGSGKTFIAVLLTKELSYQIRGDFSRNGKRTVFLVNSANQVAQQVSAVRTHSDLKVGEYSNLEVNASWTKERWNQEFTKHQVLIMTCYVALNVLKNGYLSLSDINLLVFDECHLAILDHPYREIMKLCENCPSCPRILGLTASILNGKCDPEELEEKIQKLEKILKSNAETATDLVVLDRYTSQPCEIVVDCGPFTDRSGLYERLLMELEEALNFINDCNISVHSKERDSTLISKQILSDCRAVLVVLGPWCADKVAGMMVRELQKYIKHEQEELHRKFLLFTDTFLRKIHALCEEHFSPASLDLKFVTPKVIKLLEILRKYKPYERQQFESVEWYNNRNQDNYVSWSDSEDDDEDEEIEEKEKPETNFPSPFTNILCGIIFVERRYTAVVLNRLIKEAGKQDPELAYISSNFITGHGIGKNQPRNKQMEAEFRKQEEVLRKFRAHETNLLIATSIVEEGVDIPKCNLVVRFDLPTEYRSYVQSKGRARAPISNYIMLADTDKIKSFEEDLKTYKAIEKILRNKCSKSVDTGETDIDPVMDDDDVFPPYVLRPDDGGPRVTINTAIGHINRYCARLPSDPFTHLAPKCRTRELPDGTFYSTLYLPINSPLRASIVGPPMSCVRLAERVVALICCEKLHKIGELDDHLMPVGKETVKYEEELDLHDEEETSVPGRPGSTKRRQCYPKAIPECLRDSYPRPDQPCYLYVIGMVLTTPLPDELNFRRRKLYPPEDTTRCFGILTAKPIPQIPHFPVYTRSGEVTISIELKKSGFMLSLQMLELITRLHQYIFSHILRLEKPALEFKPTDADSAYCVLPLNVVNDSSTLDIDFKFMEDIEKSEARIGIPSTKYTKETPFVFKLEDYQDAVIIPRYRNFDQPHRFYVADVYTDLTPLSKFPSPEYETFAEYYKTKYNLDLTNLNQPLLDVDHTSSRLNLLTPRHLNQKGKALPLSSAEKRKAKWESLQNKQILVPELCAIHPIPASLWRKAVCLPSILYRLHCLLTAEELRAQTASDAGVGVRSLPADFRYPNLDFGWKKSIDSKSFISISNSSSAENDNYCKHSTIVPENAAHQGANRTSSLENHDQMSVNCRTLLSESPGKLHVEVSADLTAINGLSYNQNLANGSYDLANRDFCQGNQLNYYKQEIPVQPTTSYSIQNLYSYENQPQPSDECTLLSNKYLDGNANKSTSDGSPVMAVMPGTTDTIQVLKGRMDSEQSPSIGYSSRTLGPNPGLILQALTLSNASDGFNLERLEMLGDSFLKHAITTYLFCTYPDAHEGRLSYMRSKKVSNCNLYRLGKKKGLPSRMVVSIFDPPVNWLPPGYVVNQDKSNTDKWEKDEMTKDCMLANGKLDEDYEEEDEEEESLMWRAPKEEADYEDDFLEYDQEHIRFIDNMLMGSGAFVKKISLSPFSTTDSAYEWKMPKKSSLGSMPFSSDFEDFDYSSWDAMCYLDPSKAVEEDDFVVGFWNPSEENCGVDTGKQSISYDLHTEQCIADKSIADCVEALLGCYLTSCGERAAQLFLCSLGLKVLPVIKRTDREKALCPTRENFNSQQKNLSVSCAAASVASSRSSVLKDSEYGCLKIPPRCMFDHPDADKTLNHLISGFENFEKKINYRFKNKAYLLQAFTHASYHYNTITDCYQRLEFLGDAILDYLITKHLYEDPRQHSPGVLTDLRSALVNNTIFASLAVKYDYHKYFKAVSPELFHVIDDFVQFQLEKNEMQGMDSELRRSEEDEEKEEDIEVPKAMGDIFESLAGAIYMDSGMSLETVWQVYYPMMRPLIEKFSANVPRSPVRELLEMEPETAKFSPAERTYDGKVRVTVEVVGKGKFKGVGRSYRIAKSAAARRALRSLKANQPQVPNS

Row | SMILES | z-score
1 | O=C1c2ccccc2C(=O)C1c1ccccc1 | 0.31
2 | Cn1nccc1NC(=O)CC(CC(=O)O)c1ccccc1 (configuration not stated) | -0.73
3 | O=[N+]([O-])c1ccc(S(=O)(=O)c2ccccc2)cc1OS(=O)(=O)c1ccc(Cl)cc1 | 0.46
4 | Cc1nc(-c2cc(C#N)c(SCCNS(=O)(=O)c3ccc(Cl)cc3Cl)nc2C)cs1 | -0.5
5 | Cc1ccc2nsnc2c1S(=O)(=O)N1CCCC1C(=O)O (configuration not stated) | -1.03
6 | O=C(Nc1ccccc1)O/N=C1\CCSC1 | 0.99
7 | Clc1ccc(-c2nn3c(-c4ccc(Cl)cc4)nnc3s2)cc1 | 0.14
8 | CCCNC(=O)NNC(=O)Cn1nnc(N2CCOCC2)n1 | 11.9
9 | CCOC(=O)c1c(N/N=C\c2ccccc2O)n[nH]c1C | 1.01
10 | O=C1C=C(NNc2ccccc2)CCC1 | 3.26 (active)
11 | C=CCNC(=O)CSc1nc2c(c(C(F)(F)F)n1)CCc1ccccc1-2 | 1.7
12 | COc1cc(C2C3=C(CC(C)(C)CC3=O)NC3=C2C(=O)CC(C)(C)C3)ccc1O | 1.78
13 | CCCC1=NN(c2ccc(S(N)(=O)=O)cc2)C(=O)C1 | -4.3
14 | Cc1cc(C)c2c(-n3cccc3)c(C(=O)c3ccc(Cl)cc3)sc2n1 | -2.32
15 | CSc1sc(C(=O)NNC(=S)Nc2ccccc2Cl)c2c1C(O)CCC2 (configuration not stated) | 6.52 (active)
16 | CC(C)(C)OC(=O)NCC(=O)OCc1ccc(CC(=O)O)cc1 | 3.04 (active)
17 | CCC(CC)NC(=O)C1c2ccccc2Oc2ccccc21 | 6.16 (active)
18 | FC(F)(F)c1cc(Cl)c2ncc(-c3ccc(Cl)c(Cl)c3)nc2c1 | 1.2
19 | Cc1cc(OCC(=O)O)cc2c1C(=O)CC(C)(C)O2 | 1.97
20 | O=C1CC(N2CCN(C(c3ccccc3)c3ccccc3)CC2)C(=O)N1c1cccc(Cl)c1 (configuration not stated) | -0.21
21 | CCOC(=O)c1c(C)n(CCOc2ccc(F)cc2)c2ccc(O)cc12 | 4.76 (active)
22 | COC(=O)CCS(=O)(=O)c1ccc2ccccc2c1 | 1.34
23 | C1=CC2CC1CC2CN1CCN(Cc2c[nH]c3ccccc23)CC1 (configuration not stated) | 4.79 (active)

Row | SMILES | z-score
24 | CCOc1ccc(S(=O)(=O)n2ccnc2)c2ccccc12 | 3.38 (active)
25 | Cc1ccc(-c2nnc(NCc3ccccc3)c3ccccc23)cc1S(=O)(=O)N1CCOCC1 | 3.46 (active)
26 | Cn1c(CSc2cccs2)nnc1SCc1c(Cl)cccc1Cl | 0.02
27 | O=C(CSc1nc2ccccc2nc1N1CCCC1)NCc1cccs1 | 3.04 (active)
28 | COc1cc2c(cc1OC)C(c1ccccc1)=NC(C)(C)C2 | 0.36
29 | Cc1cc(NC(=O)CC(CC(=O)O)c2ccccc2)n(C)n1 (configuration not stated) | -1.02
30 | COC(=O)/C=C(\Nc1ccccc1Oc1ccc(Cl)cc1Cl)C(=O)OC | 2.01
31 | CC1(C)CC(=O)C=C(Nc2ccccc2)C1 | 2.68
32 | O=C(NCCC(O)C(=O)O)OCc1ccccc1 (configuration not stated) | -1.43
33 | Cc1cc(NC(=O)Nc2ccccc2)n(-c2ccccc2)n1 | -0.46
34 | CC(CC(=O)O)Oc1ccc(Cl)cc1[N+](=O)[O-] (configuration not stated) | -0.09
35 | CCOc1ccccc1C1C2=C(CCCC2=O)Nc2nnnn21 (configuration not stated) | 2.2
36 | O=C(Nc1cccc2ncccc12)c1sc2ccccc2c1Cl | 0.23
37 | CN(C)c1ccc(C2Nc3ccccc3NC3=C2C(=O)CC(c2ccc(Cl)cc2)C3)cc1 (configuration not stated) | 1.16
38 | Cc1ccc(-c2cn3cc(C)ccc3n2)cc1 | -0.35
39 | COc1ccc(-c2csc3nc(-c4ccccc4F)oc(=O)c23)cc1OC | 0.98
40 | COc1ccc(OC)c(NC(=O)Cn2cc(C(=O)C3CC3)c3ccccc32)c1 | 0.03
41 | CCn1nc(C)cc1-c1n[nH]c(=S)n1-c1ccccc1 | -0.98
42 | CCCN1C(=O)C(O)(CC(=O)c2ccc(C(C)(C)C)cc2)c2ccccc21 (configuration not stated) | -0.52
43 | CN(C)S(=O)(=O)N(CC(=O)NC1CC2CCC1C2)c1ccccc1 (configuration not stated) | -1.13
44 | CC1(C)Cc2c(sc3ncn4nc(-c5ccco5)nc4c23)C(C)(C)N1 | 0.09
45 | Cc1ccc(C2CC(c3cccc(C)c3)n3nc(N)nc3N2)cc1 (configuration not stated) | 0.14
46 | Cc1oc2cc(Br)c(O)cc2c1C(=O)OC(C)C | 3.81 (active)

Row | SMILES | z-score
47 | Cc1[nH]c2ccccc2c1C1(O)C(=O)Nc2ccccc21 (configuration not stated) | 0.91
48 | CCN1C(=O)C2(/C(=C(/O)c3ccc(OC)c(C)c3)C(=O)C(=O)N2CCCOC)c2ccccc21 (configuration not stated) | 1.63
49 | COc1cc(OC)cc(-c2nc3n(n2)C(c2cccc(OC)c2OC)C2=C(CCCC2=O)N3)c1 (configuration not stated) | -0.15
50 | CC(C)OC(=O)Cn1nc(C(F)(F)F)c2c1CCCC2 | 0.31
51 | CCOc1ccc(S(=O)(=O)N2CCSC2c2cccc(Cl)c2)cc1 (configuration not stated) | 1.41
52 | CCN(CC)C(=O)c1c(NC(=O)c2cccs2)sc2c1CCCCC2 | -1.54
53 | Cc1ccc2nsnc2c1S(=O)(=O)Nc1ccc(Br)cc1 | 5.39 (active)
54 | Cc1ccc(C(=O)NNc2ncnc3sccc23)cc1 | 0.13
55 | CCOC(=O)C(Nc1cccc(Cl)c1)C(=O)OCC | -1.26
56 | COc1ccc(S(=O)(=O)N(C(=O)c2ccncc2)c2ccc3oc(=O)sc3c2)cc1OC | 3.3 (active)
57 | COC(=O)c1sc(C(F)(F)F)c(-c2ccccc2)c1S(=O)(=O)N(C)C | 0.21
58 | COc1csc2nc(C)cc(C)c12 | 2.93
59 | CC1(C)N=C(N)N=C(N)N1c1cc(Cl)c(Cl)cc1Cl | -0.47
60 | COCc1cc(C)nc(Nc2ccc(C)cc2)c1C#N | -0.19
61 | COC(=O)c1c(NC(=O)COc2ccccc2)sc2c1CCCC2 | 0.4
62 | Cc1cc(-c2ccccc2)n2nc(C)cc2n1 | 0.05
63 | c1coc(CNc2ncnc3ccccc23)c1 | -1.16
64 | COc1cccc(-n2[nH]nnc2=S)c1 | 1.1
65 | Cc1ccnc(NC(c2ccc(O)cc2)c2ccc3ccc(C)nc3c2O)c1 (configuration not stated) | 4.59 (active)
66 | O=C(Nc1cccc(F)c1)c1sc2ccccc2c1Cl | 4.06 (active)
67 | COc1cc(O)ccc1C1Nc2c(C)cc(C)cc2-c2cc(C)nn21 (configuration not stated) | 2.86
